The record followed here is PubChem BioAssay.

Unmarked numbers belong to inactive results.

A short description of this experiment: fission yeast growth modulation, primary screen, strain 972, OD600, 24 h, no modulator (AID 1090).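 Also: basal condition with compound alone and no growth modifier present; test concentration not given here.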 The following applies: S. pombe 972 growth, higher = more signal, called active from +8 up or from −8 down.
Take `COc1ccc(C(O)C2C=CC3C(=O)N(C)C(=O)C3N2N(c2ccccc2)c2ccccc2)cc1` (stereo not drawn): the z-score was 0.733.
The result for `COCCOC(=O)N1C(=O)[C@@]2(c3cc(C#CCC(C(=O)OC)C(=O)OC)ccc31)[C@H](C(=O)Nc1nc3ccccc3s1)[C@H]1C(=O)O[C@H](c3ccccc3)[C@H](c3ccccc3)N1[C@@H]2c1ccc(O)cc1` reads 0.431; that for `CC(C)(C)N1CC=CC23O[C@@H]4C=CCCOC(=O)C4[C@H]2C(=O)N(CCCCCCO)[C@@H]3C1=O` (stereo partly drawn), -0.563.
Under `O=C1C[C@@](C(=O)NCc2ccccc2)(c2ccc([N+](=O)[O-])cc2)[C@@H](c2ccc(CO)cc2)N1C1CCCCC1` stands -0.221.
The result for `Cc1ccc(S[C@]2(C(=O)NCc3ccccc3)CC(=O)N(Cc3ccccc3C(F)(F)F)[C@@H]2c2ccc(CO)cc2)cc1` reads 0.447.
Turning to `COCCOC(=O)N1C(=O)[C@@]2(c3cc(C#CCCO)ccc31)[C@H](C(N)=O)[C@H]1C(=O)O[C@H](c3ccccc3)[C@H](c3ccccc3)N1[C@@H]2c1ccccc1OCCO`, the z-score was 1.17.
Consider `CC(C)=C1C(=O)C(c2ccccc2)=C2CN3C(=O)N(CCc4ccccc4)C(=O)[C@]3(C)[C@H]21`, for which the z-score was -0.262.
Consider `CC(C)(C)OC(=O)CC[C@@]1(C(=O)NCCN2CCOCC2)N=C(c2ccc(OCCCO)cc2)O[C@@H]1c1ccccc1CN=[N+]=[N-]`, for which the z-score is 0.258.
